# Source: PubChem (National Center for Advancing Translational Sciences (NCATS))
# Gal4-VP16 FLuc = VP16 counterscreen qHTS for inhibitors of ROR gamma transcriptional activity; Potency, µM (titrated, usually from 53.6 µM), inactives show at the top dose activity, negative = inhibition, usual class: inhibitors; AID 2546, 2010; hit rate 3.5% among 310,000; Drosophila S2 Gal4-VP16 UAS-luciferase, luminescence, 20 h;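 note: Gal4-VP16 expression switched on by copper sulfate through the metallothionein promoter; nearly all actives have a fitted effect of over 50% in size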
# ELG1 DNA repair = qHTS screen for small molecules that inhibit ELG1-dependent DNA repair in human embryonic kidney (HEK293T) cells expressing luciferase-tagged ELG1; HEK293T ELG1-luciferase reporter, luminescence, 16 h; DNA damage induced by 5-fluorouridine; Potency, µM (doses to about 46.1 µM), without a hit: top-dose activity change, negative = inhibition, hits mostly inhibitors; hit rate 2.3% among 330,000; note: nearly all actives have a fitted effect of over 55% in size
#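 HEK293T cells expressing luciferase-tagged ELG1 (2,000/well) received 5-Fluorouridine plus compound or DMSO for 16 hr at 37 °C. Luciferase was read by ONE-Glo luminescence after 30 min at room temperature.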
# 12-LOX inh = Primary qHTS assay for inhibitors of human arachidonate 12S-lipoxygenase (ALOX12): Round 2. Polyunsaturated fatty acid lipoxygenase ALOX12 (Homo sapiens), P18054. purified 12hLO, xylenol orange hydroperoxide absorbance. Potency, µM (titrated, usually from 108 µM), inactives show at the top dose activity change, negative = inhibition, actives largely listed as inhibitors. hit rate 1.1% among 580,000. AID 1671190, 2021
#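 Hydroperoxide product was detected by ferrous iron/xylenol orange as the 573 to 405 nm absorbance ratio. Arachidonic acid at 40 uM (final) was turned over for 30 min at room temperature by 150 nM human 12hLO, pH 7.0 Hepes buffer, after 15 min compound preincubation.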
# DT40 TDP1 no CPT = qHTS for Inhibitors of human tyrosyl-DNA phosphodiesterase 1 (TDP1): qHTS in cells in absence of CPT | Potency, µM (doses to about 46.2 µM), inactives show at the top dose activity change, negative = growth inhibition, usual class: inhibitors | hit rate 15% among 420,000 | DT40 Tdp1-/- hTDP1 cells, no CPT, ATP luminescence, 48 h; note: nearly all actives have a fitted effect of over 55% in size
#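 Luminescent ATP content (CellTiter-Glo) served as the growth readout. Knockout chicken DT40 cells expressing human TDP1 were exposed to compounds without camptothecin for a minimum 48 hr at 37 °C.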
# RORgamma inh = qHTS for inhibitors of ROR gamma transcriptional activity; Nuclear receptor ROR-gamma (Mus musculus), P51450; Drosophila S2 Gal4-RORgamma UAS-luciferase reporter, 20 h; Potency, µM (series often up to 53.6 µM), for inactives: at the highest dose activity change, negative = inhibition, usual class: inhibitors; hit rate 5.4% among 310,000; AID 2551, 2010; note: nearly all actives have a fitted effect of over 60% in size
#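 ROR gamma transcriptional activity was tracked as Gal4-UAS luciferase output in stably transfected Drosophila Schneider cells, with compound added 1 hr before 700 uM copper sulfate induction and a 20 hr ambient-temperature incubation.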
# TDP1 cell CPT = qHTS for Inhibitors of human tyrosyl-DNA phosphodiesterase 1 (TDP1): qHTS in cells in presence of CPT | AID 686979, 2013 | Potency, µM (titrated, usually from 46.2 µM), for inactives: at the top dose activity change, negative = growth inhibition, most hits filed as inhibitors | hit rate 12% among 420,000 | chicken DT40 Tdp1-/-;hTDP1 cells + 20 nM CPT, ATP luminescence, 48 h; note: nearly all actives have a fitted effect of over 55% in size
#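 Chicken DT40 Tdp1-/- cells stably complemented with human TDP1 were seeded at 400 cells/well in medium containing 20 nM camptothecin, exposed to pin-transferred compounds, and grown at 37 °C for at least 48 hr. Viability was read as ATP luminescence.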
# * hit, by the source's call; u = inconclusive; x = not tested or not shown; ! = not confirmed by another sample; [ ] = remark or other dose. Rows were chosen to be rich in hits. Some 15% of all compounds tested hit in one or more screens of this group. Calls come from the whole dose curve; as a rule, active = well fitted curve in the direction sought with a large enough effect; inconclusive = small, poorly fitted or top-dose-only effect, or another doubt; inactive = no such curve, though single readings can be large; an effect the other way counts as inactive or inconclusive. % is set by controls: 0 for no effect and ±100 for the full control effect; potency is the fitted concentration of half-maximal effect.
SMILES,Gal4-VP16 FLuc,ELG1 DNA repair,12-LOX inh,DT40 TDP1 no CPT,RORgamma inh,TDP1 cell CPT
Cc1ccc(C(=O)N2[C@H]3CC[C@@H]2c2cnc(C)nc2C3)c(C)c1,x,x,20%,x,x,x
O=c1ccc(-c2ccccc2F)c2n1C[C@H]1C[C@@H]2CN(Cc2ccc(CO)o2)C1,x,x,-23%[176 µM],x,x,x
Cc1nn(-c2nccs2)c2c1C(=O)CC(C)(C)C2Br (stereo unspecified),x,x,-2%,16µM*,x,u
COc1cccc(NP(=O)(Oc2ccccc2Cl)Oc2ccccc2Cl)c1,-21%,u,3%,18µM*,130%,u
Cc1cccc(CN2C(=O)CN=C(c3ccccc3Cl)c3cc(Cl)ccc32)c1,x,x,u,23µM*,x,23µM*
C1CC(N(CC2CC2)C2CNC2)CCO1,x,x,34%,x,x,x
CCCCn1c(O)c(C=NCCCn2ccnc2)c(=O)[nH]c1=O,0%,-6%,0%,1%,14%,-11%
CC(=O)O/C(=C1\CC2C3CC=C4CC(OC(C)=O)CCC4(C)C3CCC2(C)C1=O)C(F)(F)F (stereo unspecified),x,x,-11%,3.7µM*,x,4.6µM*
OC12CCCCC1C(c1ccccc1)NCC2 (stereo unspecified),-3%,-11%,9%,-2%,-1%,-20%
COc1ccc2c(c1)C1(CCN(C(=O)Nc3ccc4c(c3)OCCO4)C1)C(=O)N2C (stereo unspecified),x,x,1%,x,x,x
CC12CCC(=O)C=C1CCC1C2CCC2(C)C(O)CCC12 (stereo unspecified),0%,-3%,-8%,u,-3%,23µM*
O=C1NCCCCCCN(Cc2ccncc2)[C@@H]2CN(C(=O)COc3ccccc3)CC[C@@H]12,x,x,86%,x,x,x
Cc1csc(NC(=O)C2CCCN(S(=O)(=O)c3ccc4c(c3)oc(=O)n4C)C2)n1 (stereo unspecified),u,u,17%[57.4 µM],u,-11%,u
COc1cc(C2c3cc4c(c(O)c3CC3COC(=O)C32)OCO4)cc(OC)c1O (stereo unspecified),x,x,u,u,x,0.071µM*
O=C1CC(N2CCC(n3c(=O)[nH]c4ccccc43)CC2)C(=O)N1Cc1ccccc1 (stereo unspecified),u,u,0%,-10%,-29%,-4%
Cn1c(=O)oc2cc(S(=O)(=O)N3CCCC(C(=O)N4CCN(c5cccc(Cl)c5)CC4)C3)ccc21 (stereo unspecified),x,x,-7%,8.2µM*,x,9.2µM*
C=CCn1c(-c2ccc([N+](=O)[O-])cc2)n[nH]c1=S,u,-4%,-27%,-8%,11µM*,-8%
Cc1ncc(CNC(=O)N(CCCl)N=O)c(N)n1,3%,-3%,-12%,u,-2%,21µM*!
COCc1cn(C[C@H]2C[C@@H]3CCN2C[C@@H]3C(=O)NCc2ccccc2)nn1,x,x,12%[176 µM],x,x,x
O=C(NC[C@H]1C[C@@H]2CCN1C[C@@H]2CN1CCSCC1)c1ccccc1,x,x,42%[176 µM],x,x,x
COCCNC(=O)c1c(N)n(Cc2ccco2)c2nc3ccccc3nc12,1%,13µM*,-27%,u,u,u
COc1ccc(N2CCN(C(=O)CCCCCn3c(=S)[nH]c4ccc(N5CCOCC5)cc4c3=O)CC2)cc1,x,x,22%,2.9µM*,x,4.1µM*
